This passage reports outcome and AC50 results from PubChem BioAssay (EPA / NIEHS).

Molecules are shown by their SMILES. The source made the active and inactive calls. The calls were made as follows: active = hit-call score of the fitted dose curve at least 0.9, where 1 is the maximum; inactive = score below 0.9.

Read-out in the assay: TIMP1, TIMP1 (gene 7076)
Briefly: LTEA_HepaRG_TIMP1: Life Technologies and Expression Analysis (LTEA) Assay for TIMP1 using HepaRG (AID 2283534).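 As to outcome: TaqMan qRT-PCR signal normalized to ACTB GAPDH and POLR2A housekeeping genes.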 To be noted: mRNA level, 48 h; actives raise or lower the signal. As for the experimental part: LTEA_HepaRG is a cell based, multiplexed-readout assay that uses HepaRG, a human liver cell line, with measurements taken at 48 hours after chemical dosing on a 96-well plate.LTEA_HepaRG_TIMP1 is one of 102 assay component(s) measured in the LTEA HepaRG cell culture assay. It is a marker of Cell proliferation, survival, death.Data from the assay component LTEA_HepaRG_TIMP1 was analyzed into 1 endpoint. This assay endpoint, LTEA_HepaRG_TIMP1, was analyzed with bidirectional fitting relative to DMSO as the negative control and baseline of activity. Using a type of inducible reporter, measures of mRNA induction for gain or loss-of-signal activity can be used to understand regulation of transcription factor activity. To generalize the intended target to other relatable targets, this assay endpoint is annotated to the protease inhibitor intended target family, where the subfamily is metalloproteinase inhibitor.
A total of 1060 chemcials from the ToxCast library were tested in eight-point concentration-response experiments. Cell culture and cytotoxicity assays were conducted at Thermo Fisher Scientific's Custom Services facility (Madison, WI). A single lot of human HepaRG cells (Thermo Fisher Scientific, Frederick, MD) was used for the cell culture experiments. 96-well format collagen type I coated plates of human HepaRG cells were prepared using established methods. Briefly, cryopreserved HepaRG cells were thawed, plated at a density of approximately 100,000 cells/well in HepaRG Thaw, Plate, and General Purpose media (HPRG770, Thermo Fisher Scientific), and incubated for 48 hours. 0.5% DMSO was selected as vehicle control to balance the requisite need of DMSO in HepaRG cultures to maintain differentiation (for example, baseline metabolism, proportions of hepatocytes vs. cholangiocytes), while enabling further hepatic receptor pathway activation (for example, PXR and CAR) in response to chemical exposure. 48 hours after plating, the culture medium was replaced with HepaRG Serum-Free Incudtion Media. Cells were exposed to each test chemical in duplicate and maintained in CO2 incubators for another 48 hours. Chemical plates were thawed to room temperature and 200x concentrations of treatment groups were prepared. 8-point conentration-reponse curves were made with the highest exposure at 100 uM, followed by half-log dilutions, all in 0.5% DMSO. Each test plate contained variouse controls, induction positive controls (1mM phenobarbital), cytotoxicity positive controls ([…] aflatoxin B1), vehicle controls (0.5% DMSO), and total lysis controls (0.5% DMSO). Cell morphology images were taken using an Essen IncuCyte FLR automated microscope, with six 96-well plates imaged in about 24 minutes. Images were captured and exported and JPEG files. Spent culture media was transfered to black-well plates for the LDH assay, and remaining media was sorted at -80 C for later use. Cells were treated with RLT buffer and frozen until shipped for gene expression analysis. Total RNA was isolated from the cell suspension in 75 uL of Buffer RLT (Qiagen, Germantown, MD 20874) by Quintiles/Expression Analysis (Durham, NC) using a custom isolation procedure. Total RNA from each plate well was transferred to a preamplification plate. Fluidigm's 96.96 Dynamic ArrayTM (Fluidigm, Amsterdam, the Netherlands) technology was used for gene expression analyses by quantitative reverse transcription polymerase chain reaction (qRT-PCR, performed by Quintiles/Expression Analysis, Durham, NC)89. Standard TaqManTM Assays (Applied Biosystems/ThermoFisher Scientific, Foster City, CA) were used to assess the expression of 93 genes selected based on their selectivity and sensitivity to important hepatic receptors known to be modulated by environmental chemicals; importance in human hepatocyte functionality; and hepatotoxicity. […]
`CC(C)c1cccc(C(C)C)c1`: the molecule was called inactive.

As to `CC1(C)C(=O)NC(=O)N1CO`, the result was inactive.

With `CN(C)CCCN(C)CCCN(C)C`, the molecule was called inactive.

`C/C=C/c1ccc(OC)cc1`: the molecule was classed as inactive.

As for `C#CC(O)C(CC)CCCC` (stereo not given), the molecule was classed as inactive.

On to `O=C1OC(c2ccc(O)cc2)(c2ccc(O)cc2)c2ccccc21`, for which the call was inactive.

In the case of `NC=O`, the molecule was called inactive.

Turning to `Cc1cc(Cc2ccc(N)c(C)c2)ccc1N`, the call was inactive.

Consider `Nc1nc(=S)c2[nH]cnc2[nH]1`, for which the molecule was called inactive.

As to `CCc1cc(C2=C(C(=O)O)N(c3ccccc3C(F)(F)F)S(=O)(=O)c3ccccc32)cc2c1OCO2`, the outcome was inactive.

As for `N[C@@H](Cc1c[nH]c2ccccc12)C(=O)O`, the result was inactive.

`OCC(CO)n1cnc(-c2ccc(F)cc2)c1-c1ccnc(Oc2ccccc2)n1`: the result was inactive.

As for `COC(=O)CCC(=O)OC`, the molecule was classed as inactive.

`O=C1O[C@H]([C@H](O)CO)C(O)=C1O`: the molecule was called inactive.

`CC1=C(C)S(=O)(=O)CCS1(=O)=O`: the molecule was called inactive.

As for `CC(N)=O`, the call was inactive.

For `CC(COCC(C)OC(=O)c1ccccc1)OC(=O)c1ccccc1` (stereo not given), the molecule was called inactive.

On to `CO[C@@H]1COCC[C@@H]1N[C@@H]1CC[C@@](C(=O)N2CCc3ncc(C(F)(F)F)cc3C2)(C(C)C)C1`, for which the molecule was called inactive.

As to `CC(C)c1cccc(C(C)C)c1NC(=O)NS(=O)(=O)c1cc(C(C)(C)O)co1`, the call was inactive.

For the molecule `Cc1cn([C@H]2C=C[C@@H](CO)O2)c(=O)[nH]c1=O`, the result was inactive.

Regarding `O=C1NC(=O)C(c2ccccc2)(c2ccccc2)N1`, the molecule was classed as inactive.

As to `O=C(N[C@@H](c1ccccc1)[C@@H]1CCCCN1)c1cccc(C(F)(F)F)c1Cl`, the molecule was classed as inactive.

In general, AC50 refers to the midpoint of the concentration-response curve, whichever way the signal moves. With `Cc1c(C)c2c(c(C)c1O)CCC(C)(COc1ccc(CC3SC(=O)NC3=O)cc1)O2` (stereo not given), the AC50 is 50 µM (active).

Regarding `O=Cc1ccccc1C=O`, the result was inactive.

`CCOCCOCCO`: the result was inactive.

In the case of `CCC(C)N(C)C(=O)c1cc2ccccc2c(-c2ccccc2Cl)n1` (stereo not given), the outcome was inactive.

On to `O=NO`, for which the molecule was classed as inactive.

Take `CC(=O)S[C@H](C(=O)N[C@H]1Cc2ccccc2[C@H]2CCC[C@@H](C(=O)O)N2C1=O)C(C)C`: the call was inactive.

Turning to `CS(=O)(=O)c1ccc([C@@H](C[C@H]2CCC(=O)C2)C(=O)Nc2cnccn2)cc1Cl`, the call was inactive.

Regarding `C/C=C/C=C/C(=O)O`, the molecule was classed as inactive.

As to `Cn1cnc2c1c(=O)[nH]c(=O)n2C`, the call was inactive.

`CCCCCCC(C=O)=Cc1ccccc1`: the outcome was inactive.

Turning to `C=CCc1ccc(OC)c(OC)c1`, the result was inactive.

Consider `O=C1c2c(O)cccc2Cc2cccc(O)c21`, for which the result was inactive.

For `NC(=Nc1ccccc1)Nc1ccccc1`, the result was inactive.

With `CCCC[C@H]1CN(CC2CCOCC2)C(=O)OC12CCN(C1(C)CCN(C(=O)c3c(C)ncnc3C)CC1)CC2`, the outcome was inactive.

As to `CC(C)COC(=O)CCCCC(=O)OCC(C)C`, the molecule was classed as inactive.

For the molecule `CCCCCCC(CCCCCCCCCCC(=O)OCC(COC(C)=O)OC(C)=O)OC(C)=O` (stereo not given), the outcome was inactive.

`CN(C)C(=O)NC1(c2ccccc2)CCN(CCC[C@]2(c3ccc(Cl)c(Cl)c3)CCCN(C(=O)c3ccccc3)C2)CC1`: the outcome was inactive.

With `CCCCCCCCCC[N+](C)(C)[O-]`, the outcome was inactive.
